# In PubChem BioAssay (NCATS):
# A number with no mark means an inactive call. Records with an inconclusive call do not appear. Entries that show only a call come without a potency. Activity calls are given as the source filed them. The call rests on the fitted dose curve; in most records, active means well fitted curve in the direction sought with a large enough effect; inconclusive means small, poorly fitted or top-dose-only effect, or another doubt; inactive means no such curve, though single readings can be large; an effect the other way counts as inactive or inconclusive.
# What was measured:
# [1] = biological target: ATP-dependent 6-phosphofructokinase (Trypanosoma brucei brucei) (UniProt O15648); assay: qHTS Assay to Find Inhibitors of T. brucei phosphofructokinase: hit validation (AID 492961);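 further: luminescence reports ADP formed as PFK phosphorylates fructose-6-phosphate with ATP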
# ATP-dependent 6-phosphofructokinase (Trypanosoma brucei brucei), sequence (O15648 whole entry, looked up): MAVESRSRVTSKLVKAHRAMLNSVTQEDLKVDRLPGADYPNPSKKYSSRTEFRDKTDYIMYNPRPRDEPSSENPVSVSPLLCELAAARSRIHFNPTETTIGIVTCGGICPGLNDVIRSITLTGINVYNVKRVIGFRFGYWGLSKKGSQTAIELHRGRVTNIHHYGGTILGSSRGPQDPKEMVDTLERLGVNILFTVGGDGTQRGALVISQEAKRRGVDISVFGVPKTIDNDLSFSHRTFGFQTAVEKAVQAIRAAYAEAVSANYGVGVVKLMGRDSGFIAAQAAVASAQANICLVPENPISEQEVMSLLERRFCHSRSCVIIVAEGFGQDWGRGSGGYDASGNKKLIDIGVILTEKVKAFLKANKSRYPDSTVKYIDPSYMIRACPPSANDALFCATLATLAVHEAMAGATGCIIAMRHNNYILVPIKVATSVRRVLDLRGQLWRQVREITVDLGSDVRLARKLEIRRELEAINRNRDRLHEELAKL
# Procedure, shortened: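 Measures ADP output of PFK (1.25 nM) at 0.1 mM ATP, 0.5 mM F6P, pH 8.0 TEA buffer with 5 mM MgCl2. No-enzyme wells define full inhibition; uninhibited enzyme wells define zero.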
# CP211 = assay: qHTS profiling for inhibitors of Plasmodium falciparum proliferation (AID 504749); further: nearly all actives have a fitted effect of over 60% in size; further: potency means the concentration at half of the fitted maximal effect; details: P. falciparum in erythrocytes, SYBR Green DNA, 72 h; series mostly up to 12.8 µM
# Procedure, shortened: (§1)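 In a 72 h erythrocytic culture (37 C, humidified, 5% CO2) at 2.5% hematocrit and 0.3% starting parasitemia, compounds were tested; SYBR Green I in detergent lysis buffer stained parasite DNA overnight.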
# CP215 = assay: as above; details: P. falciparum in erythrocytes, SYBR Green DNA, 72 h; series mostly up to 12.8 µM
# Procedure, shortened: as §1
# CP260 = assay: as above; details: P. falciparum in erythrocytes, SYBR Green DNA, 72 h; series mostly up to 12.8 µM
# Procedure, shortened: as §1
# CP266 = assay: as above; details: P. falciparum in erythrocytes, SYBR Green DNA, 72 h; series mostly up to 12.8 µM
# Procedure, shortened: as §1
# CP269 = assay: as above; details: P. falciparum in erythrocytes, SYBR Green DNA, 72 h; series mostly up to 12.8 µM
# Procedure, shortened: as §1
# CP297 = assay: as above; details: P. falciparum in erythrocytes, SYBR Green DNA, 72 h; series mostly up to 12.8 µM
# Procedure, shortened: as §1
# CP315 = assay: as above; details: P. falciparum in erythrocytes, SYBR Green DNA, 72 h; series mostly up to 12.8 µM
# Procedure, shortened: as §1
# CP335 = assay: as above; details: P. falciparum in erythrocytes, SYBR Green DNA, 72 h; series mostly up to 12.8 µM
# Procedure, shortened: as §1
# GB4 = assay: as above; details: P. falciparum in erythrocytes, SYBR Green DNA, 72 h; series mostly up to 12.8 µM
# Procedure, shortened: as §1
# P94_40 = assay: as above; details: P. falciparum in erythrocytes, SYBR Green DNA, 72 h; series mostly up to 12.8 µM
# Procedure, shortened: as §1
# PC26 = assay: as above; details: P. falciparum in erythrocytes, SYBR Green DNA, 72 h; series mostly up to 12.8 µM
# Procedure, shortened: as §1
# W2 = assay: as above; details: P. falciparum in erythrocytes, SYBR Green DNA, 72 h; series mostly up to 12.8 µM
# Procedure, shortened: as §1
# [2] = biological target: Cytochrome P450 2C9 (Homo sapiens) (UniProt P11712); assay: qHTS Assay for Inhibitors and Substrates of Cytochrome P450 2C9 (AID 883); further: nearly all actives have a fitted effect of over 60% in size; further: potency means the concentration at half of the fitted maximal effect
# Cytochrome P450 2C9 (Homo sapiens), sequence (P11712 whole entry, looked up): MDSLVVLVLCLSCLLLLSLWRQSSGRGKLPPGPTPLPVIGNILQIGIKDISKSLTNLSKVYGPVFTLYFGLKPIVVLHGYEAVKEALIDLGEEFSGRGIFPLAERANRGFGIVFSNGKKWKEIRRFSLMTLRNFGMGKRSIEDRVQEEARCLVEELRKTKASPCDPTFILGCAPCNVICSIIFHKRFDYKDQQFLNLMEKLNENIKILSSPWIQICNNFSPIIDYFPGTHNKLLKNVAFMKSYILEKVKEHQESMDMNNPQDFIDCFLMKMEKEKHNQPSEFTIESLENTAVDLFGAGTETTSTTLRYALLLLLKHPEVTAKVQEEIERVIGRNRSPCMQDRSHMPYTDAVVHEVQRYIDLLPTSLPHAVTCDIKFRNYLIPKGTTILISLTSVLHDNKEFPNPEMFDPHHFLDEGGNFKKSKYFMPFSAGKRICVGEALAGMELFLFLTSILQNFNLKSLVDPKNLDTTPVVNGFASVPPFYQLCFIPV
# Procedure, shortened: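 Turnover of Luciferin-H (100uM, KM) by 10nM human CYP2C9 was measured over 60 min at 37C with NADPH regeneration; inhibitors and some substrates reduce luminescence. Data normalized to sulphaphenazole 57uM.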
# [3] = biological target: Cytochrome P450 3A4 (Homo sapiens) (UniProt P08684); assay: qHTS Assay for Inhibitors and Substrates of Cytochrome P450 3A4 (AID 884); further: nearly all actives have a fitted effect of over 50% in size; further: potency means the concentration at half of the fitted maximal effect
# Cytochrome P450 3A4 (Homo sapiens), sequence (P08684 whole entry, looked up): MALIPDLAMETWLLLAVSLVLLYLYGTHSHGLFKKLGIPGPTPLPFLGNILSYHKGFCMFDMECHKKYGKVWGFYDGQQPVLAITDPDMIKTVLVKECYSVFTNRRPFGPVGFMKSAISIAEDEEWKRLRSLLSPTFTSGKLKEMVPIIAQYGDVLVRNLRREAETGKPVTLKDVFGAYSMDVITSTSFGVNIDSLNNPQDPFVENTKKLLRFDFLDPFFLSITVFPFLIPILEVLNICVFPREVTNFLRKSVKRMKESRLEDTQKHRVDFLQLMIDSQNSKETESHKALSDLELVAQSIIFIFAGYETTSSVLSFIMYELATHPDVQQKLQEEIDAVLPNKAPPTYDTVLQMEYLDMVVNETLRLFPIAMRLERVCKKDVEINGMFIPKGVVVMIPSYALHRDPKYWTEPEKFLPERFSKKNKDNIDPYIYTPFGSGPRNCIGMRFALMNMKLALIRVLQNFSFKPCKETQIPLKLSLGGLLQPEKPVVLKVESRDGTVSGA
# Procedure, shortened: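 Luminescent readout of luciferin produced by CYP3A4 (20 nM) dealkylation of Luciferin-PPXE, 25 uM (its KM). NADPH-driven reaction ran 60 min at RT after 10 min compound preincubation; data scaled to 57 uM ketoconazole as 100% inhibition.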
# [4] = biological target: Cytochrome P450 2D6 (Homo sapiens) (UniProt P10635); assay: qHTS Assay for Inhibitors and Substrates of Cytochrome P450 2D6 (AID 891); further: nearly all actives have a fitted effect of over 60% in size; further: potency means the concentration at half of the fitted maximal effect
# Cytochrome P450 2D6 (Homo sapiens), sequence (P10635 whole entry, looked up): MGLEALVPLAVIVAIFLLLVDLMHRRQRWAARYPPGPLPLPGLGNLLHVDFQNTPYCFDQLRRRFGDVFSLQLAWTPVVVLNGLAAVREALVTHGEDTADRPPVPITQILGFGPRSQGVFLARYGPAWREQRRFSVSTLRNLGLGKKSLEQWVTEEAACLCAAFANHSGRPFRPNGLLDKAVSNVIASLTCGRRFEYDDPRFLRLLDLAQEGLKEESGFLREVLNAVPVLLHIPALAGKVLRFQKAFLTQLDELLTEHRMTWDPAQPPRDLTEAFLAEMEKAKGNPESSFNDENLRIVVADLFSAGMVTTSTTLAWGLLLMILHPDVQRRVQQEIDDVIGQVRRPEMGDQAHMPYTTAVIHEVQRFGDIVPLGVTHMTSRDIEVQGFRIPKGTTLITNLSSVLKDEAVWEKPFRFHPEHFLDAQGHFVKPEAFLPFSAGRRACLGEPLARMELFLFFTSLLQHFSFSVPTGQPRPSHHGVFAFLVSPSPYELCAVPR
# Procedure, shortened: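 Luminescent read-out of luciferin formed by 5 nM human CYP2D6 demethylating 30 uM Luciferin-ME EGE (Km level) over 60 min at room temperature after NADPH regeneration addition. Data normalized to full inhibition by 1.43 uM quinidine.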
# [5] = biological target: Cytochrome P450 2C19 (Homo sapiens) (UniProt P33261); assay: qHTS Assay for Inhibitors and Substrates of Cytochrome P450 2C19 (AID 899); further: nearly all actives have a fitted effect of over 60% in size; further: potency means the concentration at half of the fitted maximal effect
# Cytochrome P450 2C19 (Homo sapiens), sequence (P33261 whole entry, looked up): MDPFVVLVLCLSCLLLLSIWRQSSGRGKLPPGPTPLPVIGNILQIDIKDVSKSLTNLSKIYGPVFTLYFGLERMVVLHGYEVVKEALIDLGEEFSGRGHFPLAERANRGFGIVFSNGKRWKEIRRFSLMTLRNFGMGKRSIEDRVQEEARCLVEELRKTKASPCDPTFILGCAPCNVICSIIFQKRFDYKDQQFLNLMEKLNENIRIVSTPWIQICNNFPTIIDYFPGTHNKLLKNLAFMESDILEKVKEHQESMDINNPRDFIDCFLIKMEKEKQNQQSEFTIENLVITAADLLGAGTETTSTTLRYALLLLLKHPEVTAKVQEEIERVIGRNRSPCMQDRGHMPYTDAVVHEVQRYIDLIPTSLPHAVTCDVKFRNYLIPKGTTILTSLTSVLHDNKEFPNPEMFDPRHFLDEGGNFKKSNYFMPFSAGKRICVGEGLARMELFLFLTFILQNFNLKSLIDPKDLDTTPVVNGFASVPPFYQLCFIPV
# Procedure, shortened: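 Reactions contain 5nM enzyme, 10uM Luciferin-H EGE (KM) and 50mM KPO4; compound preincubates 10 min at 37C, NADPH regeneration starts turnover for 60 min. Luminescence after detection reagent gives activity.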
# 7G8 = assay: qHTS profiling for inhibitors of Plasmodium falciparum proliferation (AID 504749); further: nearly all actives have a fitted effect of over 60% in size; further: potency means the concentration at half of the fitted maximal effect; details: P. falciparum in erythrocytes, SYBR Green DNA, 72 h; series mostly up to 12.8 µM
# Procedure, shortened: as §1
# [6] = S16 Schwann cell PMP22 intronic element firefly luciferase assay (AID 624032); further: nearly all actives have a fitted effect of over 30% in size
# Procedure, shortened: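 Luciferase reporter of PMP22 intronic-element expression in stably transfected S16 rat Schwann cells, read by ONE-Glo luminescence after 24 h compound exposure at 37 C. Activity scaled between DMSO (0%) and positive-control PTC124; concentration-effect curves quality-classified.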
# [7] = biological target: Cytochrome P450 3A4 (Homo sapiens) (UniProt P08684); assay: qHTS Assay for Activators of Cytochrome P450 3A4 (AID 885); further: nearly all actives have a fitted effect of over 65% in size; further: potency means the concentration at half of the fitted maximal effect
# Procedure, shortened: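 Human CYP3A4 dealkylates Luciferin-PPXE to luciferin, which luciferase detection converts to light. Substrate was at its KM (25uM), buffer 200mM KPO4, reaction 60 min at RT.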
compound,measurement,setting,value
NC(=O)c1cc[n+](CC2=C(C(=O)[O-])N3C(=O)[C@@H](NC(=O)Cc4cccs4)[C@@H]3SC2)cc1,outcome,[1],inactive
same,Potency,CP211,inactive
same,Potency,CP215,inactive
same,Potency,CP260,inactive
same,Potency,CP266,inactive
same,Potency,CP269,inactive
same,Potency,CP297,inactive
same,Potency,CP315,inactive
same,Potency,CP335,inactive
same,Potency,GB4,inactive
same,Potency,P94_40,inactive
same,Potency,PC26,inactive
same,Potency,W2,inactive
Clc1ccc([C@H](Cn2ccnc2)OCc2csc3c(Cl)cccc23)c(Cl)c1,Potency,[2],316 nM (active)
same,Potency,[3],794 nM (active)
same,Potency,[4],5.01 µM (active)
same,Potency,[5],251 nM (active)
same,Potency,7G8,1.41 µM (active)
same,Potency,CP266,inactive
same,Potency,CP297,6.42 µM (active)
same,Potency,GB4,5.1 µM (active)
same,Potency,P94_40,3.55 µM (active)
same,Potency,PC26,6.42 µM (active)
same,Potency,W2,2.28 µM (active)
O=C(NC[C@@H](O)CO)c1c(I)c(C(=O)NC[C@@H](O)CO)c(I)c(N(CCO)C(=O)CO)c1I,outcome,[1],inactive
same,Potency,[6],inactive
same,Potency,7G8,inactive
same,Potency,CP211,inactive
same,Potency,CP215,inactive
same,Potency,CP260,inactive
same,Potency,CP269,inactive
same,Potency,CP297,inactive
same,Potency,CP315,inactive
same,Potency,CP335,inactive
same,Potency,GB4,inactive
same,Potency,PC26,inactive
same,Potency,W2,inactive
C[C@@]12C=CC(=O)C=C1CC[C@@H]1[C@@H]2[C@H](O)C[C@]2(C)[C@@H]1CC[C@]2(O)C(=O)CO,Potency,[5],inactive
C[C@@]1(O)CCOC(=O)C1,Potency,[2],inactive
same,Potency,[5],inactive
CO[C@H]1[C@@H](OC(N)=O)[C@H](O)[C@@H](Oc2ccc3c(O)c(NC(=O)c4ccc(O)c(CC=C(C)C)c4)c(=O)oc3c2C)OC1(C)C,Potency,[6],inactive
same,Potency,7G8,inactive
same,Potency,CP211,inactive
same,Potency,CP215,inactive
same,Potency,CP260,inactive
same,Potency,CP269,inactive
same,Potency,CP315,inactive
same,Potency,CP335,inactive
same,Potency,GB4,inactive
same,Potency,P94_40,inactive
same,Potency,PC26,inactive
CN(C)CCOC(=O)[C@@H](c1ccccc1)C1(O)CCCC1,outcome,[1],inactive
same,Potency,7G8,inactive
same,Potency,CP211,inactive
same,Potency,CP215,inactive
same,Potency,CP269,inactive
same,Potency,CP315,inactive
same,Potency,CP335,inactive
same,Potency,P94_40,inactive
same,Potency,W2,8.49 µM (active)
COc1ccc(C[C@@](C)(N)C(=O)O)cc1OC,Potency,7G8,inactive
same,Potency,CP211,inactive
same,Potency,CP215,inactive
same,Potency,CP260,inactive
same,Potency,CP266,inactive
same,Potency,CP269,inactive
same,Potency,CP297,inactive
same,Potency,CP315,inactive
same,Potency,GB4,inactive
same,Potency,P94_40,inactive
same,Potency,PC26,inactive
same,Potency,W2,inactive
C[C@H]1CC[C@@H]2[C@@H](C)[C@H]3[C@H](C[C@H]4[C@@H]5CC=C6C[C@@H](O[C@]7(O[C@H]8O[C@@H](C)[C@@H](O)[C@@H](O)[C@@H]8O)C[C@@H](O[C@@H]8O[C@H](CO)[C@@H](O)[C@H](O)[C@@H]8O)[C@@H](O)[C@H](CO)O7)CC[C@]6(C)[C@H]5CC[C@@]34C)N2C1,Potency,[2],inactive
same,Potency,[3],inactive
same,Potency,[4],inactive
same,Potency,[5],inactive
CN1CCN([C@@H](c2ccccc2)c2ccc(Cl)cc2)CC1,Potency,[4],2 µM (active)
same,outcome,[1],inactive
same,Potency,[6],inactive
same,Potency,7G8,3.16 µM (active)
same,Potency,CP211,inactive
same,Potency,CP260,inactive
same,Potency,CP266,inactive
same,Potency,CP269,inactive
same,Potency,CP297,inactive
same,Potency,CP315,inactive
same,Potency,W2,2.03 µM (active)
C#C[C@@]1(O)CC[C@@H]2[C@@H]3CCC4=CC(=O)CC[C@@H]4[C@H]3CC[C@]21C,Potency,[5],5010 nM (active)
CN(C)c1ccc(-c2nccc(NCc3ccccc3)n2)cc1,Potency,[3],7940 nM (active)
same,Potency,[7],inactive
same,Potency,[4],3.16 µM (active)
C#C[C@@]1(OC(C)=O)CC[C@@H]2[C@@H]3CCC4=C[C@@H](OC(C)=O)CC[C@H]4[C@H]3CC[C@]21C,Potency,[3],inactive
same,Potency,[7],5.01 µM (active)
CC(C)NC[C@H]1CCc2cc(CO)c([N+](=O)[O-])cc2N1,outcome,[1],inactive
same,Potency,[6],inactive
same,Potency,7G8,inactive
same,Potency,CP215,inactive
same,Potency,CP260,inactive
same,Potency,CP266,inactive
same,Potency,CP269,inactive
same,Potency,CP297,inactive
same,Potency,CP315,inactive
same,Potency,CP335,inactive
same,Potency,GB4,inactive
same,Potency,P94_40,inactive
same,Potency,PC26,inactive
same,Potency,W2,inactive
COc1ccc(CNc2ncncc2-c2ccccc2CN(C)C)c(OC)c1,Potency,[3],398 nM (active)
same,Potency,[7],inactive
same,Potency,[4],2.51 µM (active)
CN(C/C=C\c1ccccc1)Cc1cccc2ccccc12,Potency,[4],0.251 µM (active)
same,Potency,[5],501 nM (active)
same,Potency,CP215,inactive
same,Potency,CP260,inactive
same,Potency,CP266,inactive
same,Potency,CP269,inactive
same,Potency,CP315,inactive
same,Potency,CP335,inactive
same,Potency,P94_40,inactive
same,Potency,PC26,inactive
CN(C)CCO[C@@H](c1ccc(Cl)cc1)c1ccccn1,Potency,[5],inactive
CN1CCCN([C@@H](c2ccccc2)c2ccc(Cl)cc2)CC1,Potency,[4],0.251 µM (active)
CC[C@H](Cc1c(I)cc(I)c(N)c1I)C(=O)O,outcome,[1],inactive
same,Potency,7G8,inactive
same,Potency,CP211,inactive
same,Potency,CP215,inactive
same,Potency,CP260,inactive
same,Potency,CP266,inactive
same,Potency,CP269,inactive
same,Potency,CP297,inactive
same,Potency,CP315,inactive
same,Potency,CP335,inactive
same,Potency,GB4,inactive
same,Potency,P94_40,inactive
same,Potency,PC26,inactive
Nc1ccccc1S(N)(=O)=O,Potency,[2],inactive
Clc1ccc(CC[C@H](Cn2ccnc2)Sc2c(Cl)cccc2Cl)cc1,Potency,[2],12.6 nM (active)
same,Potency,[7],inactive
same,Potency,[4],1.26 µM (active)
same,Potency,[5],2.5 nM (active)
same,outcome,[1],inactive
same,Potency,7G8,0.891 µM (active)
same,Potency,CP297,5.1 µM (active)
same,Potency,GB4,3.22 µM (active)
same,Potency,PC26,4.55 µM (active)
same,Potency,W2,2.03 µM (active)
CC(C)(C)NC(=O)[C@@H]1CC[C@@H]2[C@@H]3CC[C@@H]4NC(=O)C=C[C@@]4(C)[C@H]3CC[C@]21C,outcome,[1],inactive
same,Potency,CP211,inactive
same,Potency,CP215,inactive
same,Potency,CP260,inactive
same,Potency,CP266,inactive
same,Potency,CP269,inactive
same,Potency,CP297,inactive
same,Potency,CP315,inactive
same,Potency,CP335,inactive
same,Potency,GB4,inactive
same,Potency,P94_40,inactive
same,Potency,PC26,inactive
same,Potency,W2,inactive
